Measurements reported in PubChem BioAssay (NCATS).
Inconclusive results are not listed. Active and inactive are the calls of the source. Calls follow the shape of the dose curve; as a rule, active = well fitted curve in the direction sought with a large enough effect; inconclusive = small, poorly fitted or top-dose-only effect, or another doubt; inactive = no such curve, though single readings can be large; an effect the other way counts as inactive or inconclusive.

How the values were obtained:
[1] = test system: CRL-7250; experiment: Cytotoxic Profiling of Annotated Libraries Using Quantitative High-Throughput Screening (AID 1296008); conditions: Five cell lines viability, CellTiter-Glo ATP luminescence, 48-72 h; max response: hits give low values; also: nearly all actives have a fitted effect of over 60% in size; also: potency is read from the fitted curve at half-maximal effect; as to max response: % is scaled to controls: 0 for no effect and ±100 for the full control effect
In short: (§1)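 Cells exposed to compounds for 48 or 72 hr at 37 degrees Celsius. Viability read as ATP-coupled luminescence with CellTiter-Glo after 10 min at room temperature.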

[2] = test system: HaCat; experiment: as above; conditions: Five cell lines viability, CellTiter-Glo ATP luminescence, 48-72 h; max response: hits give low values
In short: as §1

[3] = test system: KB-3-1; experiment: as above; conditions: Five cell lines viability, CellTiter-Glo ATP luminescence, 48-72 h; max response: hits give low values
In short: as §1

[4] = test system: NIH3T3; experiment: as above; conditions: Five cell lines viability, CellTiter-Glo ATP luminescence, 48-72 h; max response: hits give low values
In short: as §1

[5] = test system: NIH3T3; experiment: qHTS assay to identify novel small-molecules to repurpose for Merkel cell carcinoma treatment (AID 1296009); conditions: MCC and control cell lines, CellTiter-Glo viability, 72 h; series mostly up to 44.8 µM; also: nearly all actives have a fitted effect of over 60% in size
In short: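 CellTiter-Glo luminescence after 72 hr compound exposure at 37 degree celsius gave cell viability. Libraries NPC and MIPE were run as 8- and 11-point dose responses; RLUs normalized to DMSO (negative) and no-cell (cytotoxicity) controls.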

[6] = test system: C33A; experiment: Primary qHTS to identify gynecologic anti-cancer compounds using libraries of approved drugs and bioactive compounds (AID 1345084); conditions: Gynecologic cancer cell panel viability, ATPlite luminescence, 48 h; series mostly up to 57.5 µM; also: % is scaled to controls: 0 for no effect and ±100 for the full control effect; nearly all actives have a fitted effect of over 55% in size
In short: (§2)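 Luminescence from the ATPlite ATP-monitoring reagent indicates viable cell number; lower signal means cytotoxicity. Cells received compound 16 h after seeding and were exposed for 48 h across five concentrations.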

[7] = test system: CAOV3; experiment: as above; conditions: Gynecologic cancer cell panel viability, ATPlite luminescence, 48 h; series mostly up to 57.5 µM
In short: as §2

[8] = test system: CASKI; experiment: as above; conditions: Gynecologic cancer cell panel viability, ATPlite luminescence, 48 h; series mostly up to 57.5 µM
In short: as §2

[9] = test system: Es-2; experiment: as above; conditions: Gynecologic cancer cell panel viability, ATPlite luminescence, 48 h; series mostly up to 57.5 µM
In short: as §2

[10] = test system: HeLa; experiment: as above; conditions: Gynecologic cancer cell panel viability, ATPlite luminescence, 48 h; series mostly up to 57.5 µM
In short: as §2

[11] = test system: Hek293T; experiment: as above; conditions: Gynecologic cancer cell panel viability, ATPlite luminescence, 48 h, control line for the selectivity index; series mostly up to 57.5 µM
In short: as §2

[12] = test system: JEG-3; experiment: as above; conditions: Gynecologic cancer cell panel viability, ATPlite luminescence, 48 h; series mostly up to 57.5 µM
In short: as §2

[13] = test system: OV90; experiment: as above; conditions: Gynecologic cancer cell panel viability, ATPlite luminescence, 48 h; series mostly up to 57.5 µM
In short: as §2

CC(=O)OC1C(OC(=O)c2ccccc2)C2C(C)(C)CCC(OC(C)=O)C2(C)C23CCC(C)(C2)C(=O)CC13 (centres undefined)
inactive: outcome [1] | max response [2] -16.6% | max response [3] 6.15% | outcome [4] | Potency [5] | Potency [6] | Potency [7] | Potency [8] | Potency [9] | Potency [10] | Potency [11] | Potency [12] | Potency [13]

CC(C)=CCc1cc2c(cc1O)OC[C@H]1c3ccc(O)cc3O[C@@H]21
inactive: max response [1] -7.41% | max response [2] -13.5% | max response [3] -5.17% | max response [4] -23.2% | Potency [6] | Potency [7] | Potency [8] | Potency [9] | Potency [10] | Potency [11] | Potency [12] | Potency [13]

Cc1ccc(CNc2ncnc3ccc(-c4ccc(CO)o4)cc23)o1
inactive: max response [1] -10.7% | max response [3] 8.1% | max response [4] -6.8% | Potency [6] | Potency [7] | Potency [8] | Potency [9] | Potency [10] | Potency [11] | Potency [12] | Potency [13]
active: Potency [2] 16.4 µM

C=C(C)C(=O)O[C@H]1[C@H]2C(=C)C(=O)O[C@@H]2/C=C(\CO)CC/C=C(/C=O)[C@@H]1O
inactive: max response [1] -17.3% | max response [2] -13.6% | outcome [3] | max response [4] -6.9% | Potency [6] | Potency [7] | Potency [8] | Potency [9] | Potency [10] | Potency [11] | Potency [12] | Potency [13]

CC1=C(C(=O)OC2CCCCC2)C(c2ccc([N+](=O)[O-])cc2)C2=C(CC(C)(C)CC2=O)N1 (centres undefined)
inactive: max response [1] 1.32% | max response [2] -9.38% | max response [3] -12% | max response [4] -3.56% | Potency [6] | Potency [7] | Potency [8] | Potency [9] | Potency [10] | Potency [11] | Potency [12] | Potency [13]

CCC(CC)(NC(=O)C(C)C)C(=O)N[C@@H](CCCN=C(N)N)C(=O)NC1(C(=O)NC(c2ccc(F)cc2)c2ccc(F)cc2)CCCC1
inactive: max response [1] 2.72% | max response [2] -3.8% | max response [3] 7.28% | max response [4] -2.32% | Potency [6] | Potency [7] | Potency [8] | Potency [9] | Potency [10] | Potency [11] | Potency [12]

C=C[C@H](/C=C\c1ccc(O)cc1)c1ccc(O)cc1
inactive: max response [1] -3.27% | max response [2] 1.54% | max response [3] -11.7% | outcome [4] | Potency [6] | Potency [7] | Potency [8] | Potency [9] | Potency [10] | Potency [11] | Potency [12] | Potency [13]
